Test [1] in a line: NCI Yeast Anticancer Drug Screen. Data for the rad50 strain (AID 155).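 Also: 0% = growth of vehicle-only cultures of the same strain.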 The following applies: S. cerevisiae rad50 strain growth inhibition, stronger effect = higher value. The gist of the method: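 A DNA repair-deficient yeast mutant serves as the test organism; compound-induced growth inhibition is calculated against vehicle-treated cells.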
Test [2] can be described thus: NCI Yeast Anticancer Drug Screen. Data for the mec2-1 strain (AID 157). Particulars: S. cerevisiae mec2-1 strain, stronger effect = higher value. The gist of the method:
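Cells of the genetically defined mec2-1 yeast strain are incubated with test compound. Inhibition of growth is calculated against vehicle-treated controls.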

Test [3] can be described thus: NCI Yeast Anticancer Drug Screen. Data for the sgs1 mgt1 strain (AID 161).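 Also: 0% = growth of cultures given vehicle only.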 The following applies: S. cerevisiae sgs1 mgt1 strain, stronger effect = higher value. The gist of the method:
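Mutant yeast exposed to compound; growth scored against vehicle-only wells.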

Test [4] can be described thus: NCI Yeast Anticancer Drug Screen. Data for the cln2 rad14 strain (AID 165).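 Also: 0% = growth equal to vehicle treated cultures.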 Particulars: S. cerevisiae cln2 rad14 strain, stronger effect = higher value. The gist of the method:
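The screen exposed genetically defined yeast (cln2 rad14) to test compounds and scored growth inhibition relative to vehicle-treated controls.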

The nature of test [5]: NCI Yeast Anticancer Drug Screen. Data for the bub3 strain (AID 167). The following applies: S. cerevisiae bub3 mutant strain, stronger effect = higher value. The gist of the method:
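Inhibition values come from growth of compound-treated mutant yeast normalised to vehicle-treated controls.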

A short description of test [6]: NCI Yeast Anticancer Drug Screen. Data for the mlh1 rad18 strain (AID 175). The following applies: S. cerevisiae mlh1 rad18 strain growth inhibition, stronger effect = higher value. The gist of the method:
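Compound-treated yeast growth, normalised to vehicle controls. Strain bears defined DNA repair mutations.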

Where [7] appears, read: at 5.0 µM (retest, dose inferred, filed as 0.5).
[8] abbreviates: at 50.0 µM (retest, dose inferred, filed as 5.0).

We go through 10 compounds from PubChem BioAssay (NCI).

The structures appear in SMILES notation. Compounds without any hit were thinned out: in the full panel of roughly 79,000, 15% have a hit. Unmarked numbers belong to inactive results. Active and inactive are the calls of the source. Rule as the data show it: active = growth inhibition above about 70%; inactive = the rest.

Regarding `COc1ccc(/C(O)=C/c2nc3ccc([N+](=O)[O-])cc3[nH]c2=O)cc1`, the growth inhibition in test [1] (setting [7]) is 12%; in test [1] (setting [8]) it was 70% (active); in test [1] (at 50.0 µM), 78.9% (active); in test [2] (setting [7]), 1%; in test [2] (setting [8]), 57%; in test [2] (at 50.0 µM), 49.5%. Also, the growth inhibition in test [3] (setting [7]) is -2%; in test [3] (setting [8]) it was 67%; in test [3] (at 50.0 µM) it was 92.6% (active); in test [4] (setting [7]), 3%; in test [4] (setting [8]) it was 77% (active); in test [4] (at 50.0 µM) it was 80.7% (active). Also, the growth inhibition is 2% in test [5] (setting [7]); 46% in test [5] (setting [8]); 26.9% in test [5] (at 50.0 µM); 2% in test [6] (setting [7]); 68% in test [6] (setting [8]); 90.8% (active) in test [6] (at 50.0 µM).

For the compound `COc1ccc(C)cc1NC(=O)ON=C1CCCCC1`, the growth inhibition was 45% in test [1] (setting [7]); 83% (active) in test [1] (setting [8]); 88.2% (active) in test [1] (at 50.0 µM); 35% in test [2] (setting [7]); 88% (active) in test [2] (setting [8]); 91.8% (active) in test [2] (at 50.0 µM). The growth inhibition is 47% in test [3] (setting [7]); 92% (active) in test [3] (setting [8]); 91.9% (active) in test [3] (at 50.0 µM); 38% in test [4] (setting [7]); 81% (active) in test [4] (setting [8]); 90.5% (active) in test [4] (at 50.0 µM). For the same compound, the growth inhibition in test [5] (setting [7]) is 30%; in test [5] (setting [8]), 91% (active); in test [5] (at 50.0 µM), 91.7% (active); in test [6] (setting [7]), 48%; in test [6] (setting [8]) it was 94% (active); in test [6] (at 50.0 µM), 90.5% (active).

In the case of `O=C(CCCl)Nc1cc2ccccc2oc1=O`, the growth inhibition in test [1] (setting [7]) was -19%; in test [1] (setting [8]), -19%; in test [1] (at 50.0 µM) it was -8.5%; in test [2] (setting [7]), -2%; in test [2] (setting [8]), -17%; in test [2] (at 50.0 µM), 15.9%. Besides, the growth inhibition in test [3] (setting [7]) is -10%; in test [3] (setting [8]) it was 23%; in test [3] (at 50.0 µM), 6.65%; in test [4] (setting [7]), 1%; in test [4] (setting [8]) it was 13%; in test [4] (at 50.0 µM), 0.55%. Besides, the growth inhibition was -4% in test [5] (setting [7]); -10% in test [5] (setting [8]); -1.1% in test [5] (at 50.0 µM); -16% in test [6] (setting [7]); 19% in test [6] (setting [8]); -2.15% in test [6] (at 50.0 µM).

Take `CN(C)C(=O)N(C)/N=C/c1ccc([N+](=O)[O-])o1`: the growth inhibition in test [1] (setting [7]) was 10%; in test [1] (setting [8]) it was 56%; in test [1] (at 50.0 µM) it was 80.3% (active); in test [2] (setting [7]) it was 1%; in test [2] (setting [8]) it was 21%; in test [2] (at 50.0 µM), 53.5%. Moreover, the growth inhibition was 8% in test [3] (setting [7]); 68% in test [3] (setting [8]); 90.8% (active) in test [3] (at 50.0 µM); 4% in test [4] (setting [7]); 30% in test [4] (setting [8]); 42.2% in test [4] (at 50.0 µM). Also, the growth inhibition in test [5] (setting [7]) was 5%; in test [5] (setting [8]), 42%; in test [5] (at 50.0 µM), 40%; in test [6] (setting [7]), 21%; in test [6] (setting [8]), 68%; in test [6] (at 50.0 µM), 89.5% (active).

For `C/C(=N\Nc1ccccn1)c1ccccn1`, the growth inhibition in test [1] (setting [7]) was 47%; in test [1] (setting [8]) it was 98% (active); in test [1] (at 50.0 µM), 98.8% (active); in test [2] (setting [7]), 61%; in test [2] (setting [8]) it was 99% (active); in test [2] (at 50.0 µM), 98.7% (active). Further, the growth inhibition in test [3] (setting [7]) is 57%; in test [3] (setting [8]), 98% (active); in test [3] (at 50.0 µM) it was 99% (active); in test [4] (setting [7]) it was 56%; in test [4] (setting [8]) it was 99% (active); in test [4] (at 50.0 µM), 97.3% (active). For the same compound, the growth inhibition is 53% in test [5] (setting [7]); 98% (active) in test [5] (setting [8]); 49.9% in test [5] (at 50.0 µM); 60% in test [6] (setting [7]); 98% (active) in test [6] (setting [8]); 98.5% (active) in test [6] (at 50.0 µM).

On to `CCN(CC)CCC(=O)OC1C(C)=CC(C)C(=O)CC(C(C)CC2CCC(O)C(OC)C2)OC(=O)C2CCCCN2C(=O)C(=O)[C@@]2(O)OC(CCC2C)CC(OC)\C(C)=C/C=C/C=C/C(C)CC(C)C(=O)C1OC` (stereo not given in full), for which the growth inhibition in test [1] (setting [7]) was 40%; in test [1] (setting [8]) it was 97% (active); in test [1] (at 50.0 µM) it was 90.9% (active); in test [2] (setting [7]), 26%; in test [2] (setting [8]) it was 98% (active); in test [2] (at 50.0 µM) it was 93% (active). Moreover, the growth inhibition was 96% (active) in test [3] (setting [7]); 96% (active) in test [3] (setting [8]); 93.4% (active) in test [3] (at 50.0 µM); 94% (active) in test [4] (setting [7]); 95% (active) in test [4] (setting [8]); 87.7% (active) in test [4] (at 50.0 µM). The growth inhibition in test [5] (setting [7]) is 53%; in test [5] (setting [8]), 98% (active); in test [5] (at 50.0 µM) it was 92.8% (active); in test [6] (setting [7]), 97% (active); in test [6] (setting [8]), 97% (active); in test [6] (at 50.0 µM), 92.2% (active).

Take `OC(Cc1ccc2ccccc2c1)CN1CCC(c2ccccc2)CC1` (stereo not given): the growth inhibition in test [1] (setting [7]) is 56%; in test [1] (setting [8]), 84% (active); in test [1] (at 50.0 µM), 89.3% (active); in test [2] (setting [7]), 37%; in test [2] (setting [8]) it was 80% (active); in test [2] (at 50.0 µM) it was 83.5% (active). Moreover, the growth inhibition in test [3] (setting [7]) was 24%; in test [3] (setting [8]) it was 76% (active); in test [3] (at 50.0 µM), 91.2% (active); in test [4] (setting [7]), 70% (active); in test [4] (setting [8]), 88% (active); in test [4] (at 50.0 µM), 90.1% (active). Besides, the growth inhibition in test [5] (setting [7]) is 67%; in test [5] (setting [8]), 96% (active); in test [5] (at 50.0 µM) it was 91.6% (active); in test [6] (setting [7]), 81% (active); in test [6] (setting [8]), 94% (active); in test [6] (at 50.0 µM), 90.5% (active).

As to `COc1cc(C/C=C/c2ccccc2)c(OC)cc1O`, the growth inhibition in test [1] (setting [7]) is 18%; in test [1] (setting [8]) it was 30%; in test [1] (at 50.0 µM), 63.6%; in test [2] (setting [7]) it was 18%; in test [2] (setting [8]) it was 24%; in test [2] (at 50.0 µM), 61.7%. Also, the growth inhibition in test [3] (setting [7]) was 15%; in test [3] (setting [8]), 37%; in test [3] (at 50.0 µM) it was 54.4%; in test [4] (setting [7]), 18%; in test [4] (setting [8]) it was 29%; in test [4] (at 50.0 µM), 76% (active). Further, the growth inhibition in test [5] (setting [7]) was 20%; in test [5] (setting [8]) it was 29%; in test [5] (at 50.0 µM), 64.8%; in test [6] (setting [7]) it was 17%; in test [6] (setting [8]), 35%; in test [6] (at 50.0 µM) it was 48.5%.

On to `CC(=O)N(O)c1ccc2c(c1)Cc1cc(F)ccc1-2`, for which the growth inhibition in test [1] (setting [7]) is 75% (active); in test [1] (setting [8]), 37%; in test [1] (at 50.0 µM), 97% (active); in test [2] (setting [7]), 34%; in test [2] (setting [8]), 29%; in test [2] (at 50.0 µM) it was 94% (active). Further, the growth inhibition in test [3] (setting [7]) was 65%; in test [3] (setting [8]) it was 35%; in test [3] (at 50.0 µM), 97.1% (active); in test [4] (setting [7]) it was 45%; in test [4] (setting [8]), 21%; in test [4] (at 50.0 µM) it was 92.5% (active). The growth inhibition was -14% in test [5] (setting [7]); 80% (active) in test [5] (setting [8]); 97.8% (active) in test [5] (at 50.0 µM); 49% in test [6] (setting [7]); 57% in test [6] (setting [8]); 96.5% (active) in test [6] (at 50.0 µM).

Take `CCN(CC)CCNC(=O)c1ccc(N=Cc2cc(Cl)cc(Cl)c2O)cc1`: the growth inhibition in test [1] (setting [7]) is 48%; in test [1] (setting [8]) it was 49%; in test [1] (at 50.0 µM) it was 81.2% (active); in test [2] (setting [7]) it was 32%; in test [2] (setting [8]) it was 48%; in test [2] (at 50.0 µM), 91% (active). For the same compound, the growth inhibition in test [3] (setting [7]) is 49%; in test [3] (setting [8]) it was 97% (active); in test [3] (at 50.0 µM) it was 88.8% (active); in test [4] (setting [7]), 24%; in test [4] (setting [8]) it was 99% (active); in test [4] (at 50.0 µM), 84.8% (active). The growth inhibition was 88% (active) in test [5] (setting [7]); 97% (active) in test [5] (setting [8]); 89.2% (active) in test [5] (at 50.0 µM); 46% in test [6] (setting [7]); 39% in test [6] (setting [8]); 85.7% (active) in test [6] (at 50.0 µM).
